In the library only some 1.4% were active in any assay of this set; here they are far more common.
BCLXL inh: blocks human Bcl-xL binding to Bim BH3 peptide | 320,000 compounds, 0.7% hits | GST-Bcl-xL / FITC-Bim BH3 peptide fluorescence polarization | inhibition, % at 10.9 µM | AID 2129 | Q07817;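 active = inhibition above the mean of all tested compounds plus 3 SD, cutoff set per campaign, cut at about 30% in these data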;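 also: 0% = DMSO wells and 100% = unlabeled Bim-BH3 peptide competitor; inhibitors lower millipolarization by displacing the labeled peptide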
Target sequence (Q07817 whole entry, looked up): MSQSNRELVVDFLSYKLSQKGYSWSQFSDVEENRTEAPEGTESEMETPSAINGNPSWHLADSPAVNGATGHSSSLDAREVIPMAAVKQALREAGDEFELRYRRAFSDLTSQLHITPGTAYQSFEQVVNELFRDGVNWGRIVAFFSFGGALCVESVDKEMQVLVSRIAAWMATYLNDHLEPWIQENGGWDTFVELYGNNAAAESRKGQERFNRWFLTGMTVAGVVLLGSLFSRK
GLD-1 TGE inh: GLD-1-TGE RNA interaction inhibition (C. elegans). purified GLD-1 + fluorescein TGE RNA, fluorescence polarization. 320,000 compounds, 0.44% hits. inhibition, % at 5.96 µM;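 active = percent inhibition above a per-plate cutoff, the plate mean of test compounds plus 3 SD, cut at about 30% in these data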;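 also: 0% = DMSO wells with GLD-1 and probe and 100% = wells lacking GLD-1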
eLon inh: E. coli protease La inhibition; P0A9M0; purified E. coli Lon protease, fluorescence polarization; inhibition, % at 7.94 µM; 360,000 compounds, 0.42% hits; in the data active = inhibition above about 13%, passing the limit was not always enough;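 also: 0% = enzyme with probe and DMSO and 100% = no enzyme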
MCL1-BIM inh: MCL1-BIM-BH3 interaction inhibition (human) | 320,000 compounds, 0.68% hits | AID 2057 | GST-MCL1 / FITC-Bim-BH3 fluorescence polarization | inhibition, % at 10.9 µM | Q07820;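 active = inhibition above the mean inhibition of all tested compounds plus 3 SD, set per campaign, cut at about 40% in these data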;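 also: 0% = DMSO wells and 100% = unlabeled Bim-BH3 peptide control; higher means more loss of mP so more displacement of Bim peptide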
Target sequence (Q07820 whole entry, looked up): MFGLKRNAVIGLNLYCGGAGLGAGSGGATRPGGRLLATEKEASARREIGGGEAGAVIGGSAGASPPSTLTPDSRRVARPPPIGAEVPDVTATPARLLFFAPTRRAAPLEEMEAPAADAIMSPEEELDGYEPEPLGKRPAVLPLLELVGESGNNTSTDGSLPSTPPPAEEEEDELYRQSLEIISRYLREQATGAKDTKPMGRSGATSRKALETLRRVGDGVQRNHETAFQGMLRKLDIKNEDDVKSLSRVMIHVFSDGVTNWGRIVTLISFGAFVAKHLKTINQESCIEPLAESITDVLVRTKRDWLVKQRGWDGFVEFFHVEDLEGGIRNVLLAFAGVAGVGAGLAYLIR
EBV gp42 inh: EBV gp42 inhibition. Q1HVG2. Fluorescence polarization binding assay, mP read-out. inhibition, % (tested at 21.74 µM). 220,000 compounds, 0.42% hits. AID 1085; in the data active = inhibition above about 50%
MEX-5 binding: C. elegans MEX-5 TCR-2 RNA binding activity; Q9XUB2; MEX-5/FITC-TCR2 RNA binding, fluorescence polarization; hits give low values; activity score (negative = inhibition of binding), % at 10 µM; 300,000 compounds, 0.38% hits; AID 1832;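 active = inhibition past about -25% in most replicates, and total fluorescence under double the plate's negative control median, limit read from the data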;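 also: 0% = DMSO and -100% = 5 µM competing unlabeled TCR2 RNA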
Bcl-xL conf: counter-screen for MCL1 inhibitors: confirmation of human Bcl-xL inhibitors. GST-Bcl-xL / FITC-Bim BH3 peptide FP binding. 1,700 compounds, 54% hits. inhibition, % at 10.9 µM. shares compounds with MCL1-BIM inh;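 active = inhibition above a cutoff equal to the mean inhibition of all tested compounds plus 3 SD, cut at about 30% in these data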;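 also: 0% = DMSO wells and 100% = unlabeled Bim BH3 control peptide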
MCL1 inh confirm: MCL1-BIM-BH3 interaction inhibition, confirmation; shares compounds with MCL1-BIM inh; GST-MCL1 / FITC-Bim-BH3 fluorescence polarization; inhibition, % at 10.9 µM; 1,700 compounds, 61% hits;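 active = inhibition above the average of all tested compounds plus 3 SD, cut at about 40% in these data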;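 also: 0% = DMSO wells and 100% = unlabeled Bim-BH3 control peptide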
The depositor's hits bear a star; u = inconclusive; x = no result given; + = active, no number.

SMILES	BCLXL inh	GLD-1 TGE inh	eLon inh	MCL1-BIM inh	EBV gp42 inh	MEX-5 binding	Bcl-xL conf	MCL1 inh confirm
COCCNC(=O)Cn1cnc2c(cnn2-c2ccc(C)cc2)c1=O	0	4	-9	2	x	0	x	x
O=c1[nH]nc(CNc2ccc(C(F)(F)F)cc2)c2ccccc12	5	2	1	9	9	0	x	x
O=C1N=C(N2CCN(c3cccc4ccccc34)CC2)S/C1=C/c1cccs1	-1	5	2	2	-20	2	x	x
COc1ccc(NC(=O)c2ccco2)cn1	70*	60*	16	75*	x	-13	64*	86*
COC(=O)c1cc(-c2ccccc2)sc1N	1	0	-11	0	-16	0	x	x
O=C(OCCN1C(=O)c2cccc3c(N4CCOCC4)ccc(c23)C1=O)c1cccc(Cl)c1	41*	81*	x	66*	152*	u	3	-19
CCN(CC)c1cccc(OC(=O)c2cccnc2Cl)c1	0	3	-14	-5	x	-2	x	x
Oc1cccc(O)c1O	14	17	x	63*	x	x	30	42*
C[C@@H]1CN([C@H](C)CO)C(=O)CCCn2nncc2CO[C@@H]1CN(C)S(=O)(=O)c1ccc2c(c1)OCCCO2	x	x	-9	x	x	x	x	x
O=[N+]([O-])c1ccc2nc(-c3ccc(OC(F)F)cc3)cn2c1	13	14	-7	94*	-14	-3	1	3
Cn1cc(CCC(=O)NCc2ccc(Cl)cc2)c2ccccc21	1	-3	6	53*	x	3	-1	-6
O=C(c1ccc2[nH]c(=O)c(=O)[nH]c2c1)N1CCN(Cc2ccccc2)CC1	2	4	0	0	x	-1	x	x
C=CCSc1nnc(NC(=O)CCN2C(=O)C3CC=CCC3C2=O)s1 (stereo not given)	85*	77*	-8	+	x	x	3	-5
O=C(c1nc2n(n1)C(c1ccc(Cl)cc1)C=C(c1ccccc1)N2)N1CCOCC1 (stereo not given)	65*	48*	12	75*	77*	-16	71*	89*
CCn1cc([N+](=O)[O-])c(C(=O)Nc2ccn(C34CC5CC(CC(C5)C3)C4)n2)n1	2	5	8	2	-4	3	x	x
C=CCSC1=N/C(=C\C=C\c2ccco2)C(=O)S1	13	0	-8	47*	-14	0	3	27
O=Cc1ccc(-c2ccccc2C(=O)O)o1	3	-4	-13	0	-9	1	x	x
O=C1/C(=C2\C(=O)N(Cc3ccc(F)cc3)c3ccccc32)SC(=S)N1CCS(=O)(=O)O	21	-4	-4	43*	x	-10	23	39
O=C1C2C(C(=O)N1Cc1ccco1)C1C=CC2C12CC2 (stereo not given)	1	-3	-2	-6	-2	1	x	x
CCOC(=O)C(C)N1C(=O)S/C(=C\c2ccc(-c3ccccc3C(=O)O)o2)C1=O (stereo not given)	31*	-3	-19	58*	x	-7	42*	62*
Nc1c(C(=O)NC2CC2)sc2nc3c(c(-c4ccco4)c12)CC/C3=C/c1ccco1	73*	85*	25	115*	104*	x	64*	96*
c1ccc(CN(Cc2ccccc2)c2nn[nH]n2)cc1	4	-9	-4	46*	-4	-1	4	8
CC(=O)C1=CCC(c2ccc(C)o2)N(S(=O)(=O)c2ccc(C)cc2)C1 (stereo not given)	x	x	16	x	x	x	x	x
Cc1cc(O)c(CN(C)C)c2c1C(=O)/C(=C/c1ccco1)O2	62*	26	-24	61*	x	-37*	78*	89*
CC1=C(C(=O)N(C)C)CC(CC(=O)NCc2cccc3ccccc23)C(=O)N1CCCN1CCCC1=O (stereo not given)	x	x	-2	x	x	x	x	x
SMILES	BCLXL inh	GLD-1 TGE inh	eLon inh	MCL1-BIM inh	EBV gp42 inh	MEX-5 binding	Bcl-xL conf	MCL1 inh confirm
CC(C)n1c(SCC(=O)Nc2nncs2)nnc1-c1ccco1	12	4	x	41*	x	0	14	45*
CCCN1CCC2(CC1)C(C#N)=C(N)Oc1c2sc2nc(C)cc(C)c12	69*	30	-37	70*	-17	-1	45*	46*
CCOC(=O)C1(Cc2cccc(Cl)c2)CCCN(C(=O)c2c(CC)noc2C)C1 (stereo not given)	6	4	0	42*	x	1	4	1
Cc1cc(C)n2nc(SCc3cc(=O)oc4cc(C)c(C)cc34)nc2n1	5	-2	x	1	6	1	x	x
CCCOc1cccc(C2C(C(=O)c3ccco3)=C(O)C(=O)N2c2nnc(C)s2)c1 (stereo not given)	41*	56*	8	54*	x	-32*	56*	72*
Cc1nn(C)c(=O)n1-c1ccccc1	4	-5	-1	-8	-16	-3	x	x
O=C(NCc1cccs1)c1ccc2sc(COCCO)nc2c1	x	x	-3	x	x	x	x	x
CC(=O)Nc1ccc(NC(=O)C(C)OC(=O)/C(C#N)=C/c2ccc(N(C)C)cc2)cc1 (stereo not given)	+	136*	-112	+	x	-26*	165*	191*
O=C(Nc1cccc(F)c1)/C(=C\c1cccnc1)NC(=O)c1ccco1	1	0	-5	-1	-21	-1	x	x
O=C1/C(=C/c2cccc(F)c2)CSc2sccc21	3	6	2	2	-4	-1	x	x
Cc1ccn2cc(-c3ccc(O)c(O)c3)nc2c1	25	2	-4	56*	x	-46*	58*	58*
Cc1cc(C)c2c(c1)NC(C(=O)O)C1CC=CC21 (stereo not given)	69*	3	-11	115*	x	-38*	45*	92*
CCOc1cccc(-c2cc(NCCc3ccccn3)n3nccc3n2)c1	x	x	-7	x	x	x	x	x
Cc1oc(C(N)=O)nc1-c1ccccc1	9	2	9	48*	-3	1	6	11
Cc1ccc(/C=N\NC(=O)CNC(=O)C23CC4CC(CC(C4)C2)C3)o1	0	-4	2	-4	x	2	x	x
CCOc1ccc(N(CC(=O)N2CCC(Cc3ccccc3)CC2)S(C)(=O)=O)cc1	3	-3	9	0	-1	-1	x	x
